In ChEMBL document CHEMBL1201862, “PubChem BioAssay data set” (2004):
Hit rate of the full screen: of about 400,000 compounds, about 2,100 (0.53%) were called active. Another 14% or so got no clear call; they are omitted. How the calls were made is not given here. Many of the other results were omitted from the sample, so actives are more common in it than they were.

molecular target: Ataxin-2 (Homo sapiens) (UniProt Q99700); assay: qHTS for Inhibitors of ATXN expression.; format: functional
Sequence (Q99700 whole entry): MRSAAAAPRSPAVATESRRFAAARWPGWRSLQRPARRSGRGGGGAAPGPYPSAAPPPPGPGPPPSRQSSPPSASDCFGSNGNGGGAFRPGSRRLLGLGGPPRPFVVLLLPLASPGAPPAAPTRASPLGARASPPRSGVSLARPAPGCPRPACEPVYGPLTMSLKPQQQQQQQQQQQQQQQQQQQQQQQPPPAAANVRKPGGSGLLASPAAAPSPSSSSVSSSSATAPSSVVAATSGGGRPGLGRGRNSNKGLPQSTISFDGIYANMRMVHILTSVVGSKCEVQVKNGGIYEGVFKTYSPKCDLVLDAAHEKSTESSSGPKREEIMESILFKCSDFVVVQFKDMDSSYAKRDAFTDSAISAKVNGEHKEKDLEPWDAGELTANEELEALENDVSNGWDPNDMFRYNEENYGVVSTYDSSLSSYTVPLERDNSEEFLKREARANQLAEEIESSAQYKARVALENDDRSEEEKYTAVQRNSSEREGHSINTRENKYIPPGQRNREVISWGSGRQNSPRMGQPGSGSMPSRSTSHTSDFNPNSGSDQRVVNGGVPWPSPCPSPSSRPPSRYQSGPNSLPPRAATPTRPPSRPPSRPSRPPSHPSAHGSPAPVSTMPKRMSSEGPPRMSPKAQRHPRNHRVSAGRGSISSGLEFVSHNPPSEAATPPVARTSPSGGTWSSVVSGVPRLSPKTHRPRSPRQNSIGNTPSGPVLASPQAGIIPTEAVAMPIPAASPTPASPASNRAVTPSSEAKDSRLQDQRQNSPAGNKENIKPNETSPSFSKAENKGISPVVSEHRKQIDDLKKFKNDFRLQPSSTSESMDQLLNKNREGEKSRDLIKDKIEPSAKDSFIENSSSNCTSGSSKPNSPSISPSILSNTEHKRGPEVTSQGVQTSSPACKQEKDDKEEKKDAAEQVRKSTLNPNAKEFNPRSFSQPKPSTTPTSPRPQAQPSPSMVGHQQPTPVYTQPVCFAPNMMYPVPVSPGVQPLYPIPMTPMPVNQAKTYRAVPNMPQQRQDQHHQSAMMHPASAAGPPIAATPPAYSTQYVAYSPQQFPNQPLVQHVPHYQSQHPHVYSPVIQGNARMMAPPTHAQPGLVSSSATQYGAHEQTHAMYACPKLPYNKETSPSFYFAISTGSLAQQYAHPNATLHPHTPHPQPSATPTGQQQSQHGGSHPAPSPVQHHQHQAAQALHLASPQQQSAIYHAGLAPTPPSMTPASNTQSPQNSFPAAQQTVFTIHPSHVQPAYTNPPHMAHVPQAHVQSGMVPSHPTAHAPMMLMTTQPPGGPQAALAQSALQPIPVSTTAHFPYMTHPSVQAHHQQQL

Row | Compound | Potency
1 | CC(Sc1ccccc1)C(=O)NN=C1CCCCCCC1 (stereo not drawn) | inactive
2 | Cc1ccc(-c2cn3nc(C)c(C)nc3n2)cc1 | inactive
3 | Cc1c(NC(=O)CCC2CCCCC2)cc(C(=O)N2CCOCC2)cc1[N+](=O)[O-] | inactive
4 | O=C(Cn1cc(C(F)(F)F)ccc1=O)NCc1ccc(F)cc1 | inactive
5 | Cc1ccc(CNCc2c(C(=O)O)n(Cc3ccc(C)cc3)c3cc(C)ccc23)cc1 | 22.4 µM (active)
6 | C/C(=N\NC(=O)C1=NNC(=O)C1C)c1cccs1 (stereo not drawn) | inactive
7 | O=C(COC(=O)c1cc(S(=O)(=O)N2CCCC2)ccc1O)NCCc1ccccc1 | inactive
8 | CCOc1ccc(Nc2nc(N)nc(CSC(=S)N3CCN(c4ccccc4)CC3)n2)cc1 | inactive
9 | COCCNC(=S)N/N=C/c1ccc2c(c1)OCCO2 | inactive
10 | COc1ccc(CNc2nc(C)cc(C)c2C#N)cc1 | inactive
11 | CCN(CC)c1ccc2cc(NC(=O)CCC(=O)O)c(=O)oc2c1 | inactive
12 | CC[C@]12c3[nH]c4ccc(Cl)cc4c3CCN1C(=O)[C@@H](CC(=O)NCCC1=CCCCC1)C[C@@H]2C(=O)N1CCN(C(=O)c2ccco2)CC1 | 25.1 µM (active)
13 | CCOc1ccc(N2C(=O)c3[nH]nc(-c4cccs4)c3C2c2cccc(F)c2)cc1 (stereo not drawn) | 39.8 µM (active)
14 | Oc1ccccc1N=Nc1nc(-c2ccccc2)c(-c2ccccc2)[nH]1 | 20 µM (active)
15 | O=C(c1ccco1)N1CCN(Cc2cc(=O)oc3cc(O)ccc23)CC1 | inactive
16 | CCCCCCNC(=O)O[C@H]1Cn2c(=O)n(CCCCCC)c(=O)n2[C@@H]2CN(S(=O)(=O)c3ccc(C)cc3)C[C@]12O | 25.1 µM (active)
17 | Cc1[nH]c2ccccc2c1/C=N/Nc1ccc([N+](=O)[O-])cc1 | inactive
18 | CC(=O)Nc1ccc(N2C(=O)c3cccc4c(O)ccc(c34)C2=O)cc1 | inactive
19 | Cc1nc(-c2ccc(S(=O)(=O)Nc3cc(S(=O)(=O)N(C)C)ccc3C)s2)cs1 | inactive
20 | CCN(CC)c1ccc2cc(C(=O)c3cccs3)c(=O)oc2c1 | inactive
21 | COC(=O)c1scc(C)c1NC(=O)CSc1ccc(Cl)cc1 | inactive
22 | COc1ccc(NC(=O)N(C)C[C@H]2Oc3c(NC(=O)c4nc5ccccc5s4)cccc3C(=O)N([C@@H](C)CO)C[C@H]2C)cc1 | 39.8 µM (active)
23 | CCS(=O)(=O)N1CCC(NC(=O)C(Cc2ccc(OC)c(OC)c2)NC(C)=O)CC1 (stereo not drawn) | inactive
24 | O=C(NC1CCC(O)CC1)c1cc(-c2ccco2)nc2ccccc12 (stereo not drawn) | inactive
25 | COc1ccc(C(=O)COC(=O)c2sc(C)nc2C)cc1OC | inactive
26 | O=C1NC[C@@H](c2ccccc2)OC(=O)[C@@H](Cc2ccc(F)cc2)CC/C=C/C[C@H]1CC(=O)N(CCO)Cc1ccccc1 | 28.2 µM (active)
27 | COc1ccc(C2C=C(c3ccccc3)Nc3nc(CCCO)nn32)cc1 (stereo not drawn) | inactive
28 | C[C@H](CO)N1C[C@H](C)[C@H](CN(C)C(=O)c2ccccc2)OCc2ccccc2-c2c(n(C)c3ccccc23)C1=O | 22.4 µM (active)
